WRN inhibitor: WRN helicase (human) inhibition; Q14191; WRN helicase unwinding, fluorescent forked duplex, kinetic; Potency, µM (doses to about 114 µM), for inactives: at the top dose activity change, negative = inhibition, usual class: inhibitors; 360,000 compounds, 0.46% hits; AID 651768; further: potency means the concentration at half of the fitted maximal effect; nearly all actives have a fitted effect of over 55% in size
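Kinetic red-fluorescence monitoring (525/598 nm) tracks WRN helicase activity after 100 nM fluorophore-quencher forked duplex and 2 mM ATP are added to 20 nM enzyme pretreated 15 min at room temperature with compound.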
PI5P4K alpha inh: PI5P4K alpha (human) kinase inhibition. 330,000 compounds, 1.2% hits. AID 652105. max response, %. P48426. PI5P4Kalpha enzyme, ADP-Glo luminescence, 60 min; stronger effect = lower value; active means max response of -50% or lower; inconclusive means between -30% and -50%; inactive means -30% or higher; further: value at the top dose of about 77 µM
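Luminescence from ADP-Glo served as readout of PI5P4Kalpha activity in a qHTS format. Reaction: enzyme, substrate, compound, ATP at 5 microM final, 60 min at RT.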
USP1 inh: inhibitors of human USP1/UAF1 deubiquitinase; O94782; recombinant USP1/UAF1, Ub-Rhodamine cleavage fluorescence; Potency, µM (top dose mostly 57.1 µM), for inactives: at the highest dose activity change, negative = inhibition, actives largely listed as inhibitors; 390,000 compounds, 0.23% hits; AID 743255; further: potency means the concentration at half of the fitted maximal effect; nearly all actives have a fitted effect of over 60% in size
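High-throughput fluorogenic screen: 1nM USP1/UAF1 complex, Ub-Rho substrate 150nM final, 50mM HEPES pH 7.8 with 0.5mM EDTA, 0.1 mg/ml BSA, 1mM TCEP and 0.01% Tween-20.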
PLK1 PBD block: inhibitors of human PLK1 polo-box domain binding. 360,000 compounds, 2.8% hits. Plk1 PBD binding of FITC phosphopeptide, fluorescence polarization. AID 720504. Potency, µM, for inactives: max response, negative = inhibition, actives largely listed as inhibitors. P53350; further: potency means the concentration at half of the fitted maximal effect; series mostly up to about 57 µM; nearly all actives have a fitted effect of over 65% in size
USP2a block: blocks human ubiquitin-specific protease USP2a | O75604 | USP2 core, Ub-CHOP2 coupled fluorogenic reporter, 485/531 | Potency, µM (series often up to 38.3 µM), for inactives: at the highest dose activity change, negative = inhibition, hits mostly inhibitors | 330,000 compounds, 0.01% hits | AID 463254;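 further: potency means the concentration at half of the fitted maximal effect; plate controls were DMSO wells for no effect and full inhibition by NEM control for full effect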
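Deubiquitinase activity read as fluorescence (485/531 nm) after Ub-CHOP2 cleavage activates the enterokinase reporter on its substrate; USP2 core 10nM, Ub-CHOP2 and substrate 25nM each, 30min compound preincubation then 60min RT; data normalized to NEM, curves fitted.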
The depositor's hits bear a star; i = inactive; u = inconclusive; x = not tested or not shown; [ ] = another dose, or the depositor's remark. The list is not random: actives were taken first. Their share in the collection is about 3.3%. Unless noted, the call rests on the fitted dose curve; in most records, active means well fitted curve in the direction sought with a large enough effect; inconclusive means small, poorly fitted or top-dose-only effect, or another doubt; inactive means no such curve, though single readings can be large; an effect the other way counts as inactive or inconclusive. Unless noted, on the % scale 0 is the no-effect control and ±100 the full control effect.

SMILES | WRN inhibitor | PI5P4K alpha inh | USP1 inh | PLK1 PBD block | USP2a block
N#CC1C(C#N)N2CCCN2C1c1ccc(Cl)cc1 (centres undefined) | 2% | u | 1% | 3µM* | -1%
O=C1S/C(=C\c2ccc(O)c([N+](=O)[O-])c2)C(=O)N1c1ccccc1Cl | -20% | u | -19% | u | -8%
CCc1ccc(C2CC(=O)c3c([nH]c(C(=O)OCCOc4ccccc4)c3C)C2)cc1 (centres undefined) | x | x | 17% | x | x
COc1ccc(NC(C)=O)cc1NC(=O)CSc1nnc(C2CCCCC2)n1N | -28% | -7 | -14% | -7% | -1%
CCCN(c1c(C)n(C)n(-c2ccccc2)c1=O)S(=O)(=O)c1ccc(C)cc1 | x | x | 2% | x | x
CCN(Cc1nc(-c2ccc(OC)cc2)oc1C)S(=O)(=O)c1ccc(Cl)cc1 | x | x | -14% | x | x
Nc1nnc(SCc2ccccc2)n1-c1ccccc1 | 2% | 0 | -15% | -9% | 0%
CCCCN(C(=O)c1cc(-c2ccco2)nc2ccccc12)c1c(N)n(CCCC)c(=O)[nH]c1=O | u | -57* | -7% | -24% | 2%
CCOc1ccc(-c2cnc(NCc3ccc(OC)cc3OC)n2C)cc1 | x | x | -24% | x | x
COc1ccc(Cn2c(CCC(=O)Nc3ccc(C)cc3)nc3cccnc32)cc1 | -6% | -5 | -20% | 24µM* | 0%
COc1ccc(Br)cc1CNC(=O)c1cc2n(n1)CCCN(Cc1ccc(C)cc1)C2=O | x | x | -16% | x | x
CC(Oc1ccccc1F)C(=O)N1CCC(c2nc3ccccc3o2)CC1 (centres undefined) | x | x | -23% | x | x
COc1ccc(-c2nnc(SCC(=O)Nc3ccc(C(C)=O)cc3)nc2-c2ccc(OC)cc2)cc1 | x | x | -13% | x | x
O=C(N/N=C/c1cccc(O)c1)c1ccccc1O | -3% | 1 | -16% | -9% | 0%
O=C(COc1ccc(Cl)cc1)NCCc1csc(-c2ccc(C(F)(F)F)cc2)n1 | x | x | -5% | x | x
CC(C)C1C(=O)NC(=S)N1S(=O)(=O)c1ccc(C(C)(C)C)cc1 (centres undefined) | -8% | -5 | -1% | 24µM* | -1%
CCN(CC)C(=O)Cn1c(=O)n(CC2CCC(C(=O)NC)CC2)c(=O)c2sccc21 (centres undefined) | x | x | -4% | x | x
c1ccc(Cc2nnc3sc(-c4cccnc4)nn23)cc1 | -7% | x | 7% | 30µM* | 1%
COc1ccc(C(=O)Nc2nc3ccccc3s2)c(OC)c1 | 50µM* | u | -24% | 3.4µM* | 4%
CCCOC(=O)c1cc(-c2ccc(C=O)o2)ccc1Cl | -22% | -12 | -8% | -6% | 0%
NC(=O)c1cc(S(=O)(=O)NCCCc2ccccc2)cs1 | 1% | 1 | -23% | 27µM* | 0%
Cc1c(C(=O)NC(C)CCc2ccccc2)cccc1[N+](=O)[O-] (centres undefined) | 13% | -25 | -10% | 12µM* | 3%
COCCNC(=O)C1CCC(CNS(=O)(=O)c2c(C)cc(C)cc2C)CC1 (centres undefined) | 4% | 0 | -9% | -9% | -1%
CC(C)c1ccc(S(=O)(=O)/N=C2\C=C(NS(=O)(=O)c3ccccc3)C(=O)c3ccccc32)cc1 | u | -68* | u | 24µM* | -29%
O=[N+]([O-])c1cc(Cc2ccccc2)cc(C=Nc2ccc(N3CCOCC3)cc2)c1O | u | -51* | 25µM* | 39% | 2%
SMILES | WRN inhibitor | PI5P4K alpha inh | USP1 inh | PLK1 PBD block | USP2a block
Cc1cc(C)cc(N2C(=O)CN(Cc3ccccc3)C2=S)c1 | -5% | -6 | -24% | 24µM* | 1%
OCc1ccccc1SSc1ccccc1CO | 14µM* | -19 | u | 0.27µM* | x
Cc1ccc(C)c(N2CCN(S(=O)(=O)c3ccc(F)c(C(=O)Nc4ccc(Cl)cc4Cl)c3)CC2)c1 | x | x | 6% | x | x
O=C1NN(c2ccccc2)C(=O)/C1=C/c1ccc(Sc2cccc3ccccc23)o1 | u | u | u | 12µM* | 0%
Cc1cc(-c2ccc(Cl)cc2Cl)c(C#N)c(=O)[nH]1 | -4% | -30 | -28% | 17µM* | 1%
CC(=O)Nc1ccc(S(=O)(=O)NCC(=O)NNC(=O)COc2ccccc2Cl)cc1 | -1% | 1 | -2% | 19µM* | 1%
O=C(CSC(=S)N1CCCC1)N/N=C/c1c(O)[nH]c(=S)[nH]c1=O | 0% | -51* | -5% | 2% | 7%
O=C(c1cc2ccccc2oc1=O)N(Cc1cccs1)Cc1cccs1 | 0% | u | -26% | 15µM* | 0%
COc1cc(/C=C2\SC(=O)N(c3ccc(Cl)cc3)C2=O)cc([N+](=O)[O-])c1O | u | -51* | 1% | u | -1%
COc1ccc(C(=O)CCN2CCCC(C)C2)cc1 (centres undefined) | u | 4 | -20% | u | 3%
Nc1nc(-c2ccccc2Cl)cs1 | -14% | -4 | -19% | 19µM* | x
COc1ccc(CN(Cc2cc3cccc(C)c3[nH]c2=O)C(=O)N(C)C)cc1 | 6% | 3 | -3% | -5% | -1%
N=C1C(c2ccccc2)=C(O)CN1c1cccc(S(=O)(=O)N2CCOCC2)c1 | -1% | -3 | -8% | 17µM* | 1%
CN1CCN(C(=S)Nc2ccc(S(N)(=O)=O)cc2)CC1 | 2% | 6 | -13% | 27µM* | 0%
COCCNC(=S)NNc1ccc(Cl)c(C(=O)O)c1 | -12% | -1 | 1% | 27µM* | 1%
Cc1nc2ccccc2n1CCc1nc2c3ccccc3nc(SCc3ccc(C#N)cc3)n2n1 | x | x | -31% | x | x
COC(=O)c1ccc(O)cc1 | -5% | 2 | -12% | 4% | 3%
CCN(C(=O)Cn1c(SCc2ccccc2F)nc2cccnc21)c1ccccc1 | x | x | 18% | x | x
CSCc1cc(N2CCCC2)nc(-c2ccccc2)n1 | -9% | 8 | -9% | -3% | 3%
Cc1cccc(N2CCN(C(=O)c3ccccc3NC(=O)C3=CSCCO3)CC2C)c1 (centres undefined) | 2% | -23 | -20% | 24µM* | 0%
CCOc1ccccc1NC(=O)c1nc2nc(C)cc(C(F)F)n2n1 | x | x | -3% | x | x
O=C(CSc1ccc(-c2ccco2)nn1)c1cccc([N+](=O)[O-])c1 | -32%[57.1 µM] | -64* | -14% | -24% | -1%
COc1ccc2cc(C(=O)N/N=C/c3sc4ccccc4c3O)ccc2c1 | -34% | -20 | 28µM* | -2% | 18%

Screens from PubChem BioAssay.
